According to PubChem BioAssay AID588674 (Broad Institute, 2011):
Hit rate of the full screen: of about 360,000 compounds, about 1,800 (0.5%) were called active. Only a selection was taken, and actives are over-represented in it overall. Values without a mark were called inactive.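 How the source made its calls: active means mean inhibition of at least 75% with every replicate also reaching 75%; inconclusive means mean inhibition at least 75% but some replicate below; inactive means mean inhibition below 75%.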

test: Shn3 3'UTR reporter decrease in osteoblasts – cell-based, Clone20 osteoblasts, firefly luciferase, set 2, Schnurri-3 inhibitor project, primary screen (AID 588674); settings: Clone20 osteoblast Shn3 3'UTR firefly luciferase, 24 h; at 12.5 µM; stronger effect = higher value;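 further: 0% = median of neutral control wells and 100% = pilot-screen positive control compound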

Compound	inhibition
Cn1nccc1C(=O)NC1CCCc2c1cnn2-c1ccccc1F (stereo not drawn)	90.2% (active)
OCc1n[nH]c(CO)n1	-14.1%
Cc1ccsc1CNn1cnnc1SCc1ccccc1F	5.38%
COc1ccccc1C(=O)Nc1ccnn1C1CCN(C(=O)C(C)(C)C)CC1	-5.61%
CC(C)Cn1cnc2c(SCc3ccc(Cl)cc3)nc(N)nc21	11.7%
Cc1noc(C)c1COC(=O)Cn1c(C)nc2ccccc21	6.2%
CCOC(=O)c1c(C)[nH]c(C)c1S(=O)(=O)NCCCc1ccco1	6.75%
N#Cc1ccc(S(=O)(=O)NCC(=O)OCC(=O)NCCc2ccccc2)cc1	1.43%
C=CCn1c(Oc2ccc(C(=O)OC)cc2)nc2c1c(=O)n(C)c(=O)n2C	21%
CC(OC(=O)c1cccnc1Cl)C(=O)NC1CCCCC1 (stereo not drawn)	-10.8%
C[C@H](NC(=O)c1[nH]cnc1C(=O)Nc1nccs1)c1ccccc1	-5.6%
COc1ccc(C(=O)NCc2ccc(Cl)cc2)cc1S(=O)(=O)N1CCCC1	-1.61%
CC1(C(=O)NS(=O)(=O)Cc2cccc(Cl)c2)CCN1C(=O)Cc1ccc(Cl)cc1Cl (stereo not drawn)	18.9%
CCOC(=O)/C(=N\Nc1ccccc1[N+](=O)[O-])c1csc(Nc2ccccc2)n1	-7.96%
CCCCCCCCCCOC(=O)Cn1c(COc2ccc(C)cc2)[n+](C)c2ccccc21	94.3% (active)
O=C(/C=C/Sc1ncn[nH]1)c1ccc(Cl)cc1	97.7% (active)
CCCCC(=O)NC(c1ccc(OC)c(OC)c1)c1ccc2cccnc2c1O (stereo not drawn)	87.9% (active)
Cc1ccc2nc(-c3ccc(Br)cc3)cn2c1	23.5%
COc1ccccc1C(=O)NC(=S)Nc1ccc(N2CCOCC2)cc1	-4.89%
CCCCCCCCCCOC(=O)C[N+](C)(C)CC1CCCCC1O (stereo not drawn)	2.65%
COc1ccc(CNc2ncnc3ccccc23)cc1	86.1% (active)
O=C(c1ccccc1)N1CCN(c2ccc([N+](=O)[O-])c(NCc3ccco3)c2)CC1	27.6%

Compound	inhibition
Cc1ccc(S(=O)(=O)N2C[C@]3(O)C[C@@H]4C(=O)N(c5ccccc5)C(=O)[C@@H]4C[C@]3(OC(=O)NC3CC3)C2)cc1	7.81%
Cc1cccc(N2CCN(C(c3ccccc3)c3nnnn3CC3CCCO3)CC2)c1C (stereo not drawn)	20.4%
Cn1c(=O)c2c(SCC(=O)NCC3CCCO3)nc(CC(C)(C)C)nc2n(C)c1=O (stereo not drawn)	-3.55%
CC(=O)Nc1ccc(N2C(=O)CCC2=O)cc1C	-1.51%
CNS(=O)(=O)c1cccc(C(=O)OCCCC(=O)c2ccccc2)c1	41.8%
COc1cccc(/C=N/Nc2ncc(C(F)(F)F)cc2Cl)c1O	89.9% (active)
O=C(CSc1nnnn1-c1ccc2c(c1)CCC2)Nc1ccc2c(c1)OCCO2	0.48%
CN(CC(=O)NCc1ccncc1)S(=O)(=O)c1ccc(Br)cc1	7.05%
CC1CCC(N2CC(=O)N(Cc3ccc4c(c3)OCO4)C(c3ccc(F)cc3)C2=O)CC1 (stereo not drawn)	7.77%
COc1ccc(OC)c(Nc2nc(-c3ccc(O)c(O)c3)cs2)c1	97.4% (active)
C=C1C(=O)[C@]23C[C@H]1CCC2[C@@]1(C)C(C[C@@H]3O)[C@](C)(C(=O)O)CC[C@@H]1O (stereo partly drawn)	29.4%
Cc1occc(=O)c1OCc1ccc(F)cc1	-22.9%
CNC(=O)c1cccc2nc3ccccc3nc12	-0.196%
O=C(CCl)Nc1ccc(Sc2ccc(NC(=O)CCl)cc2)cc1	96.4% (active)
COc1ccc(CN2CCCC(CNC(=O)c3ccc(F)cc3)C2)cc1OC (stereo not drawn)	3.62%
C/C=C(/C)C(=O)O[C@@H]1c2cc3c(c4c2[C@@]2(CO4)C(=O)C(OC)=C(OC)C=C2C[C@@H](C)[C@H]1C)OCO3	-16.2%
CC12CCC(=O)C=C1CCC1C2C(O)CC2(C)C1CCC2(O)C(O)CO (stereo not drawn)	4.53%
CCN(CC)CCN(C(=O)c1ccc2c(c1)CCCC2)c1nc2c(OC)cccc2s1	18.3%
COc1cc(/C=N/Nc2ccc(C)cc2)cc(Br)c1O	5.6%
C=CCn1c(COc2cccc3cccnc23)nnc1SCC(=O)OC	0.069%
COc1ccc(-c2c(C#Cc3ccsc3)c3cc(-c4ccc(CN5CCOCC5)cc4)ccc3n2C)cc1	10.2%
Oc1ccc2ccccc2c1N=Nc1nccs1	93.2% (active)

Compound	inhibition
Cc1cc(C)nc(SC(C)C(=O)N/N=C/c2cccs2)n1 (stereo not drawn)	4.78%
Cn1c2c(c(=O)n(C)c1=O)C1c3ccccc3OCC1C(C)(C)O2 (stereo not drawn)	-0.463%
Cc1ccccc1C(=O)NC(=S)Nc1ccc(N2CCN(C(=O)c3ccccc3)CC2)cc1	88.5% (active)
CN(Cc1ccc(C(F)(F)F)cc1)C(=O)[C@H]1O[C@@H](n2cnc3c(N)ncnc32)[C@H](O)[C@@H]1O	6.4%
CC(C)N(C(=O)[C@H]1C[C@H](CC(=O)NC(C)(C)C)C(=O)N2CCc3c([nH]c4ccc(Cl)cc34)[C@]12C)C(C)C	26.9%
COCCCNC(=O)Cn1cc(C(=O)C2CC2)c2ccccc21	11.6%
Cc1cccc(NC(=O)c2nc(S(=O)(=O)Cc3ccccc3)ncc2Cl)c1	96.9% (active)
CN(C)C(=O)c1ccc2c(c1)C1C3CCC(C3)C1C(c1ccccc1)N2 (stereo not drawn)	-19.2%
O=C(CSC1=NS(=O)(=O)c2cc(F)ccc2N1)Nc1ccccc1F	-17.3%
COC(=O)c1sc(C(F)(F)F)c(-c2ccccc2)c1S(=O)(=O)N(C)C	10.9%
O=C(NCCOc1ccccc1)c1ccccc1F	-74.7%
CSc1nnc(NC(=O)c2nc(S(=O)(=O)Cc3ccc(C)cc3)ncc2Cl)s1	97% (active)
Cc1cccc(C)c1NC(=O)CN1CCN(c2ccc(F)cc2)CC1	-13.2%
Cc1nc2ccccc2c(C(=O)O)c1-c1ccccn1	-12.3%
CCOC(=O)c1c(C)[nH]c(C(=O)OCC(=O)c2ccc(OC)cc2OC)c1C	-19.1%
Cc1ccc(S(=O)(=O)Nc2ccc3ncccc3c2)cc1	86.6% (active)
CC(CCc1ccccc1)NC(=O)COC(=O)c1ccc(F)cc1 (stereo not drawn)	-0.45%
O=C(N/N=C/c1ccccc1O)C1CCCC1	26.7%
Cc1ccc(S(=O)(=O)CCC(=O)Nc2nnc(CC(C)C)s2)cc1	-5.29%
COc1cncc(-c2cnc3sc(NCCc4ccccn4)nn23)c1	21.9%
O=C(Nc1ccc(Cl)c(C(F)(F)F)c1)C1Cc2c(-c3ccccc3Oc3ccccc3)ccnc2O1 (stereo not drawn)	17.7%
CCn1nc(C)c(CNC(=O)C2CCC(=O)N(Cc3cccc(F)c3)C2)c1C (stereo not drawn)	-6.25%

Compound	inhibition
Cc1ncoc1C(=O)NCCC(c1ccccc1)c1ccccc1	17.9%
Cc1ccc(Cc2c(-c3ccco3)nc3ccc(Cl)cn23)cc1	2.12%
CC(=NNC(=S)N1CCCCCC1)c1ccccn1	95.3% (active)
COc1ccc(C)cc1-n1nnnc1SCC(=O)c1cc(C)n(Cc2ccco2)c1C	3.21%
FC(F)(F)c1cccc(-c2nc(COc3ccc(Cl)cc3Cl)no2)c1	6.45%
O=C(CSc1cccc2cccnc12)N/N=C/c1cccnc1	20.8%
Cc1cccc2sc(N(CCCN(C)C)C(=O)CCS(=O)(=O)c3ccccc3)nc12	70.2%
Cc1ccc(NC(=O)CN2CCCCC2)c2c1CC(C)(C)O2	-24.2%
CNS(=O)(=O)c1ccc2c(c1)[nH]c(=S)n2C	12.3%
Cc1ccccc1N1CCN(CCCN2C(=O)C3CCCCN3C2=O)CC1 (stereo not drawn)	2.03%
Cc1cc(N)n2nc(-c3ccc(C(C)(C)C)cc3)cc2n1	-5.54%
CNC(=O)c1nnn(-c2ccccc2)c1C(=O)NC	-6.31%
COc1cccc(/C=N/Nc2cc(C)nc(-c3ccccc3O)n2)c1O	86.9% (active)
O=C1CSC(c2ccc(Cl)cc2)N1 (stereo not drawn)	-10.9%
COC(=O)c1sccc1-n1cccc1C(=O)C(=O)N1CCCCC1	2.95%
Cn1c(SCC(=O)N2CCOCC2)nnc1-c1ccc2ncccc2c1	-2.77%
NC(c1csc(NC(=O)Nc2cccc(C(F)(F)F)c2)n1)C1CCCCC1 (stereo not drawn)	92% (active)
CC(=O)N1CCCc2cc(S(=O)(=O)N3CCCC(C(=O)N4CCN(c5cccc(Cl)c5)CC4)C3)ccc21 (stereo not drawn)	93% (active)
C[C@H](C(=O)CC(=O)OC(C)(C)C)[C@H](O)c1ccc(C(F)(F)F)cc1	-13.2%
CC(c1ccco1)N(C(=O)c1ccc(S(=O)(=O)N2CCCCC2)cc1)c1ccccn1 (stereo not drawn)	13.4%
COc1ccc(CN2CCOC2=O)cc1OC	15.9%
Fc1cccc2ncnc(OCc3ccccc3)c12	18%
